The target of assay [1] is T1, Protein kinase C zeta type (Homo sapiens) (UniProt Q05513).
T1 sequence (whole entry): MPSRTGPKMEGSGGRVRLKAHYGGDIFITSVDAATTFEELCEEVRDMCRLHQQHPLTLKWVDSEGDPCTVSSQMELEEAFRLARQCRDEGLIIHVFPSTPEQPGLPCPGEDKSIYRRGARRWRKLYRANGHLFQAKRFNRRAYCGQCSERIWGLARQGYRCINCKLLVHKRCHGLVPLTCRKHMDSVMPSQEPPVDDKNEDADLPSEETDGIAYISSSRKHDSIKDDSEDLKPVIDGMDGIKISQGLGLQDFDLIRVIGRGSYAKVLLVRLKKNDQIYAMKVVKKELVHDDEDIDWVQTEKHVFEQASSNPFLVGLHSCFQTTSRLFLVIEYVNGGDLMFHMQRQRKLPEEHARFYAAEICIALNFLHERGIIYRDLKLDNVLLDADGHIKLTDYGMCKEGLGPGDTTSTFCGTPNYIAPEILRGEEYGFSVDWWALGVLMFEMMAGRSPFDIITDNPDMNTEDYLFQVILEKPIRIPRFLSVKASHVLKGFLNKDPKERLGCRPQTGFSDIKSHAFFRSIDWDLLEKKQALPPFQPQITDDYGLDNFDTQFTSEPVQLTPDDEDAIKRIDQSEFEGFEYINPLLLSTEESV
The following applies: at 1 µM.

In assay [2] the target is T2, Mitogen-activated protein kinase kinase kinase 5 (Homo sapiens) (UniProt Q99683).
T2 sequence (whole entry): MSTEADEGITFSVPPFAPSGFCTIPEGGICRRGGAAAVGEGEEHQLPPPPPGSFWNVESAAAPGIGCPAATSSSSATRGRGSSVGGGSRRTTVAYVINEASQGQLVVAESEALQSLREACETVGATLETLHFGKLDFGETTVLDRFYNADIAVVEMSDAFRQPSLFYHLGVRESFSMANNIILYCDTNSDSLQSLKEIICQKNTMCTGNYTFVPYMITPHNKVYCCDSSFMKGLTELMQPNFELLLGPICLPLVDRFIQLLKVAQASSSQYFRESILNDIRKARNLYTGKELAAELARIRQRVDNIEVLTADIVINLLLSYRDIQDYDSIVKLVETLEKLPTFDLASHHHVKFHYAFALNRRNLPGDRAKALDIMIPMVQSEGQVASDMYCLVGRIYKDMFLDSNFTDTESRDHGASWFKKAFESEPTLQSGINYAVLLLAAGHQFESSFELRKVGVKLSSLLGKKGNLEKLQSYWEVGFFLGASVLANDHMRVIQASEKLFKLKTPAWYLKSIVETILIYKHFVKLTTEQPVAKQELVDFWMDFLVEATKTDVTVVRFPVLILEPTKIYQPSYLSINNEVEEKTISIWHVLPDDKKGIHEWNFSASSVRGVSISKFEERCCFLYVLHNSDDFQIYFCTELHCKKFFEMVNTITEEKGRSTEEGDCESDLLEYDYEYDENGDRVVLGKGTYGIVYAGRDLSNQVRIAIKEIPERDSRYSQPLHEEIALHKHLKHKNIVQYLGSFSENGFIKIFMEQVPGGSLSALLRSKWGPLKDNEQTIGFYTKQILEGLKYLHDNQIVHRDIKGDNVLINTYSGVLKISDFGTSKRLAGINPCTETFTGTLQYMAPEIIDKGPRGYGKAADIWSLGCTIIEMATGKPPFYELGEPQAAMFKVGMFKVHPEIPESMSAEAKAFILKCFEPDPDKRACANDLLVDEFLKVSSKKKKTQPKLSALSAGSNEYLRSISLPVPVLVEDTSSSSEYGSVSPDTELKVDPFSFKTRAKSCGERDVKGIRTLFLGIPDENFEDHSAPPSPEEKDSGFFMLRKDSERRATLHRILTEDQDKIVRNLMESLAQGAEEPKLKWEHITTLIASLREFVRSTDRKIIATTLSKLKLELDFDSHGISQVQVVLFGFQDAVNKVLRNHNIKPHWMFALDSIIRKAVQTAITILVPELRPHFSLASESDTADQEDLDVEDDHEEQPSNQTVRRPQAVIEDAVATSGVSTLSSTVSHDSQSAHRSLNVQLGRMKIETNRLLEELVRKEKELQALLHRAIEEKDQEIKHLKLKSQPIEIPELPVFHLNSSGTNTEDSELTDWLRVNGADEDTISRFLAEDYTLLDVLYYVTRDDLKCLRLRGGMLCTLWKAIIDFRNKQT
The settings on record: at 10 µM.

The target in assay [3] is Tyrosine-protein kinase ABL1 (Homo sapiens) (UniProt P00519). The following applies: at 1 µM.
The target of assay [4] is T3, Aurora kinase A (Homo sapiens) (UniProt O14965).
T3 sequence (whole entry): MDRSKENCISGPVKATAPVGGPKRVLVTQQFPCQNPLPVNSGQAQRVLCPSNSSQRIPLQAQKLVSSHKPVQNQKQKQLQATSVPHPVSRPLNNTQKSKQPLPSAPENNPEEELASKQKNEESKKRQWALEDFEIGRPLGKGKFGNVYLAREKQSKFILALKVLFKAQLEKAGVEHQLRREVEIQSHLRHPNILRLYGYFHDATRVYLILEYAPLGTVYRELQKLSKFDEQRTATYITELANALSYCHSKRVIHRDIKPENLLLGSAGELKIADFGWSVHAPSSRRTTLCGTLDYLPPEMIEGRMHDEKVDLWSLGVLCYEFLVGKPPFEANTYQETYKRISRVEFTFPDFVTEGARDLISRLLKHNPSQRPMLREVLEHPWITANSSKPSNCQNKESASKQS
The settings on record: at 1 µM.

The target in assay [5] is T3, Aurora kinase A (Homo sapiens). The following applies: at 10 µM.
For assay [6], the target named is Aurora kinase B (Homo sapiens) (UniProt Q96GD4). The following applies: at 1 µM.
The target is the same in assay [7]. The following applies: at 10 µM.
Assay [8] has as its target T4, Aurora kinase C (Homo sapiens) (UniProt Q9UQB9).
T4 sequence (whole entry): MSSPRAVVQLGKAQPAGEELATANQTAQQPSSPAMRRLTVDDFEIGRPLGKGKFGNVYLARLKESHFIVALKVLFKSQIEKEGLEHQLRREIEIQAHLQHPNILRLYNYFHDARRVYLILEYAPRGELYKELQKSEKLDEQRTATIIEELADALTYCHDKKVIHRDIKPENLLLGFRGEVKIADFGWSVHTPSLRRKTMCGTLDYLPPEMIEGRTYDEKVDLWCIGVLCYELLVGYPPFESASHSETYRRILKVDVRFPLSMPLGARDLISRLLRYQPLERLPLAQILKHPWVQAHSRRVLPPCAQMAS
The following applies: at 1 µM.

The target in assay [9] is T4, Aurora kinase C (Homo sapiens). The following applies: at 10 µM.
Assay [10] addresses Tyrosine-protein kinase receptor UFO (Homo sapiens) (UniProt P30530). The following applies: at 1 µM.
Assay [11] shares this target. The following applies: at 10 µM.
The target of assay [12] is Protein-tyrosine kinase 6 (Homo sapiens) (UniProt Q13882). The settings on record: at 1 µM.
For assay [13] the target is unchanged. The settings on record: at 10 µM.
Assay [14] addresses Tyrosine-protein kinase BTK (Homo sapiens) (UniProt Q06187). The settings on record: at 1 µM.
The target is the same in assay [15]. The settings on record: at 10 µM.
Assay [16] addresses Tyrosine-protein kinase Blk (Homo sapiens) (UniProt P51451). The following applies: at 10 µM.
For assay [17] the target is unchanged. The settings on record: at 1 µM.
The target of assay [18] is Tyrosine-protein kinase ABL1 (Homo sapiens) (UniProt P00519). The settings on record: at 10 µM.
In assay [19] the target is Tyrosine-protein kinase ABL2 (Homo sapiens) (UniProt P42684). The following applies: at 1 µM.
For assay [20] the target is unchanged. The settings on record: at 10 µM.

Sequence of Tyrosine-protein kinase ABL1 (Homo sapiens) (P00519 whole entry): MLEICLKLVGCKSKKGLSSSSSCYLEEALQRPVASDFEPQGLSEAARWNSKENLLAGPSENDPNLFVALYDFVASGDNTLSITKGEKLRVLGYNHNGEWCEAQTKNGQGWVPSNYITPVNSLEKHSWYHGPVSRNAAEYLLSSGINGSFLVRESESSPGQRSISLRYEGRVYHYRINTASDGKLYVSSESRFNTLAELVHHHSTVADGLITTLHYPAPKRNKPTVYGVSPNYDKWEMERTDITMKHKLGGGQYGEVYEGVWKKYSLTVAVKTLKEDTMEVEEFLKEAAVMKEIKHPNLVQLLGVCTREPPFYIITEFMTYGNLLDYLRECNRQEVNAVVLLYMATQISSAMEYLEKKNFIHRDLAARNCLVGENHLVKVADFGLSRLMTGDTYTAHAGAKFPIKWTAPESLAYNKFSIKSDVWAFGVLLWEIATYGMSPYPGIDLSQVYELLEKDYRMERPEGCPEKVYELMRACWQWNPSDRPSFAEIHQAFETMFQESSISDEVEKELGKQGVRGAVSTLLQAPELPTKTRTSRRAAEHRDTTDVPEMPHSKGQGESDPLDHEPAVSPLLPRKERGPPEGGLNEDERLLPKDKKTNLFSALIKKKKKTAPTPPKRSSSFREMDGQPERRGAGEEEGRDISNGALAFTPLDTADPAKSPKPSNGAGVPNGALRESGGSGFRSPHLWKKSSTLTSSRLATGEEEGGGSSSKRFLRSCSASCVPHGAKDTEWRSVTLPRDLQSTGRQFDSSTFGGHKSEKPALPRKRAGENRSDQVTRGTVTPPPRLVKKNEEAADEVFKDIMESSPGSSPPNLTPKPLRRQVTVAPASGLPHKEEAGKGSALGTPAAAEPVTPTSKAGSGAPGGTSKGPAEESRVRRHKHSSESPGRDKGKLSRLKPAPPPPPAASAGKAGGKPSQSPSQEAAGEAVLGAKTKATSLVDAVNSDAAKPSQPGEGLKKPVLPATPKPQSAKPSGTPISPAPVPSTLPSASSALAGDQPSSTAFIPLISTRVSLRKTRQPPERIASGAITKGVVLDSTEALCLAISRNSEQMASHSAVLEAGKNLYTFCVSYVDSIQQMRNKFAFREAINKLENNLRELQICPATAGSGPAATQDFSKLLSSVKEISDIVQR
Sequence of Tyrosine-protein kinase receptor UFO (Homo sapiens) (P30530 whole entry): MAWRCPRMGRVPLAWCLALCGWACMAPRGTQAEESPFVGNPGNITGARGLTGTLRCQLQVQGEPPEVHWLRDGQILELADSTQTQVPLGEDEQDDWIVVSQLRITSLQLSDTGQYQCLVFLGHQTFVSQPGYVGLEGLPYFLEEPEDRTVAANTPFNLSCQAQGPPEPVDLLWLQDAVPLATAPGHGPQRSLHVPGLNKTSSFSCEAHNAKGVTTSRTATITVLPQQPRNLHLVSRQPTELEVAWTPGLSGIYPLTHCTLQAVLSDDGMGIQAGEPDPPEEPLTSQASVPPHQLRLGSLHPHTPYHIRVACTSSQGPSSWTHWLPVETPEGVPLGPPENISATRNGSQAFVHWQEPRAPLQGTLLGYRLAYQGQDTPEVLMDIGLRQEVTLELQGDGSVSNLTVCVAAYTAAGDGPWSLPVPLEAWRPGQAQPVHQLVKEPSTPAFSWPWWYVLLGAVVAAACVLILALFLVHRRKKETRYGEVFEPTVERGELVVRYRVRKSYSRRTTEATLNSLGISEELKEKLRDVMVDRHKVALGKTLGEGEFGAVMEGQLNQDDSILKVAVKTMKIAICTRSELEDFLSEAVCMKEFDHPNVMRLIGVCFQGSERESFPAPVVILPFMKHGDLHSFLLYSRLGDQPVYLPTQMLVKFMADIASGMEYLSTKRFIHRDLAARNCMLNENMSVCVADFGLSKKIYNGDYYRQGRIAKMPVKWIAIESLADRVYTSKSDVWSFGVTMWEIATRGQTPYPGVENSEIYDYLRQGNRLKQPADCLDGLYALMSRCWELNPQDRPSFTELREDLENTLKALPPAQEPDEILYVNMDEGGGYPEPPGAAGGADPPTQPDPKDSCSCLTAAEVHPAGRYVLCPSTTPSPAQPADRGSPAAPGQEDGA
Sequence of Protein-tyrosine kinase 6 (Homo sapiens) (Q13882 whole entry, looked up): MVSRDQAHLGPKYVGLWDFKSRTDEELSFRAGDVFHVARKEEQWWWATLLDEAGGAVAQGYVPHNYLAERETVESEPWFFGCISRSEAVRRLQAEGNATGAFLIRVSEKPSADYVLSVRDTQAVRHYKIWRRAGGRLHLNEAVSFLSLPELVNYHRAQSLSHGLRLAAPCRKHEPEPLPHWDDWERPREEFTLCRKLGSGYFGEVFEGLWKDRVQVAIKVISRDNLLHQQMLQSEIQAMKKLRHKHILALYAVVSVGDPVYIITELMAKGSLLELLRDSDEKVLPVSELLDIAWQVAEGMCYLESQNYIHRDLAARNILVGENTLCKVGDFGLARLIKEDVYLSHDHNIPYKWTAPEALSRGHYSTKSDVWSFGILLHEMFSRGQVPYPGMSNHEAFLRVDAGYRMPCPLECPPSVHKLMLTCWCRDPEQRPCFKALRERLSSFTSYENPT
Sequence of Tyrosine-protein kinase BTK (Homo sapiens) (Q06187 whole entry): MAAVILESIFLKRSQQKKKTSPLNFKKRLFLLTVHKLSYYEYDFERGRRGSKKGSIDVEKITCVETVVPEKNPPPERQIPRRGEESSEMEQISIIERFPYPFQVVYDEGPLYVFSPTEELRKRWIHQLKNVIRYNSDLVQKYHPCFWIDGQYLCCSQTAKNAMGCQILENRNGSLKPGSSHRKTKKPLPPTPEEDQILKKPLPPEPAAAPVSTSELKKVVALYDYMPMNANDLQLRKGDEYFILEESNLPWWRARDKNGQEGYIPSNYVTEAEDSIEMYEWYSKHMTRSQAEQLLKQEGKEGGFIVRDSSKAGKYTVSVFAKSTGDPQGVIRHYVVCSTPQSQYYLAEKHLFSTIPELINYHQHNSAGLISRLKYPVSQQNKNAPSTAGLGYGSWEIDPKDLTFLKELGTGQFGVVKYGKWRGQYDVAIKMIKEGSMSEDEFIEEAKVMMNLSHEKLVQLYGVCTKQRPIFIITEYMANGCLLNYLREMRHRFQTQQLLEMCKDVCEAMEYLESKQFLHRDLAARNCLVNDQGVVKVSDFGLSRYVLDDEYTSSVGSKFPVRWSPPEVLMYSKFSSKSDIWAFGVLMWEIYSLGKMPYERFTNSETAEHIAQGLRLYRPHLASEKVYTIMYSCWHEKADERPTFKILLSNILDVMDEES
Sequence of Tyrosine-protein kinase ABL2 (Homo sapiens) (P42684 whole entry): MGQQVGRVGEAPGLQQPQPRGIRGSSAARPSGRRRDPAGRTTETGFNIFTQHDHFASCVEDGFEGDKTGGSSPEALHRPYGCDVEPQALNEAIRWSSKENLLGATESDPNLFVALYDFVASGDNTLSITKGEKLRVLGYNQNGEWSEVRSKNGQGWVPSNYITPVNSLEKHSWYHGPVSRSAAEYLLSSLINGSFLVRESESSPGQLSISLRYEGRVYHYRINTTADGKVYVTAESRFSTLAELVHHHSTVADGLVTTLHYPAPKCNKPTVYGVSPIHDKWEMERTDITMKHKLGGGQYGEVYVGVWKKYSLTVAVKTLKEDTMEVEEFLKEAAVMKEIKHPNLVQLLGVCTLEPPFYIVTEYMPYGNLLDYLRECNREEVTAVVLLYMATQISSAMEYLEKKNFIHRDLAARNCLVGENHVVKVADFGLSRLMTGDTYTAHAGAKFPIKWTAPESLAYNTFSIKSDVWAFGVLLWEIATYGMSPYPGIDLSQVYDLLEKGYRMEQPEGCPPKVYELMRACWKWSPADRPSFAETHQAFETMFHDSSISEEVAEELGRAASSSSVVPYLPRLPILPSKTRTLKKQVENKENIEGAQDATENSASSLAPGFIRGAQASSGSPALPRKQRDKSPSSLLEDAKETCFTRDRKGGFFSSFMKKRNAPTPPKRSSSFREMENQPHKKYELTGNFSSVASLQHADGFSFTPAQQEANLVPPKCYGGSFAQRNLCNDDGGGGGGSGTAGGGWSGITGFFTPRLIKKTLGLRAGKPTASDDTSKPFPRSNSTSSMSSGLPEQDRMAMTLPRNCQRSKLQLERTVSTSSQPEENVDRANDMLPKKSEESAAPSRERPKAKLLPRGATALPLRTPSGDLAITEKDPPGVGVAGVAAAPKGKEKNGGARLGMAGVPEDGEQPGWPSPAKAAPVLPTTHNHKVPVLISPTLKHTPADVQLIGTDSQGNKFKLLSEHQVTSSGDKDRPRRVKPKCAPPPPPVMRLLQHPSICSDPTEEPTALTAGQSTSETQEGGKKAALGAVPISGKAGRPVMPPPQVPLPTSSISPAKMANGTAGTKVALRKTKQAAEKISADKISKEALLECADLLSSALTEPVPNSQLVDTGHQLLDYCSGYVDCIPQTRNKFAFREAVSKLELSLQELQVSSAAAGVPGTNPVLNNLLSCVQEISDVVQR
Sequence of Aurora kinase B (Homo sapiens) (Q96GD4 whole entry): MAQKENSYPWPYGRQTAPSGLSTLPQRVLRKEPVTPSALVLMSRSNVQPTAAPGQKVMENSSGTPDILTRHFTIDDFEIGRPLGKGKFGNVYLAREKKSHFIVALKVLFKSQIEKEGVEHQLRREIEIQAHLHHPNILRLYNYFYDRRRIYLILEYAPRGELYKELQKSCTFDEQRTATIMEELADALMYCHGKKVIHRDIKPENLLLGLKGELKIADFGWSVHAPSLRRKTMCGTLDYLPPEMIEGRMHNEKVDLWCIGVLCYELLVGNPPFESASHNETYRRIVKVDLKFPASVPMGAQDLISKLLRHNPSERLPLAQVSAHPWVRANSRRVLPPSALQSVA

With `O=c1cc(N2CCOCC2)oc2c1ccc1ccccc12`, the residual activity is 109% (inactive) in [1]; 94% in assay [2]; 99% in assay [3]; 125% in assay [4]; 108% in assay [5]; 110% in [6]. Besides, the residual activity in [7] was 90%; in [8] it was 102%; in assay [9] it was 87%; in assay [10], 82%; in [11], 78%; in assay [12], 110%. Also, the residual activity in assay [13] turned out to be 105%; in assay [14], 94%; in [15], 86%; in assay [16], 90%.
As to `NCCNc1ncc(C(N)=O)c(Nc2cccc(C(F)(F)F)c2)n1`, the residual activity in assay [1] is 101% (inactive); in assay [2], 78%; in assay [3], 103%; in [4], 81%; in assay [6], 104%; in assay [7], 46%. The residual activity in assay [10] is 74%; in assay [11], 58%; in assay [12], 74%; in assay [13], 14%; in assay [17], 79%; in assay [16], 12%.
Take `COc1cc2c(cc1OC)-c1n[nH]c(Nc3cccc(F)c3)c1C2`: the residual activity is 111% (inactive) in [1]; 47% in assay [4]; 22% in assay [5]; 43% in assay [6]; 6% in assay [7]; 71% in assay [10]. Moreover, the residual activity in assay [11] stood at 50%; in assay [12], 78%; in assay [13], 25%; in assay [14], 22%; in assay [15] it was 4%; in assay [17], 14%. The residual activity in assay [16] was 2%.
For the compound `COc1ccc(-c2cnc3c(-c4ccsc4)cnn3c2)cc1`, the residual activity in assay [2] was found to be 88%; in assay [3], 76%; in [18], 97%; in assay [19], 88%; in [20], 94%; in [8] it was 95%. Also, the results for the residual activity in assay [9], in assay [10] and in assay [11] were 63%, 94% and 95%, respectively.
For `Nc1n[nH]c2nc3ccccc3nc12`, the residual activity in assay [2] was 75%; in assay [3], 85%; in [18], 73%; in [19] it was 87%; in assay [20], 83%; in assay [4] it was 91%. Also, the residual activity in assay [5] was 77%; in assay [6], 77%; in [7], 26%; in assay [8] it was 72%; in [9], 30%; in [10], 94%. Further, the residual activity in assay [11] amounted to 96%; in [14], 88%; in [15], 88%; in assay [17], 89%; in assay [16], 88%.
With `Nc1ncnc2c1c(-c1ccc(Oc3ccccc3)cc1)cn2C1CCCC1`, the residual activity in assay [1] was 99% (inactive); in assay [2], 85%; in assay [18], 6%; in assay [19] it was 80%; in [20], 21%; in assay [4], 35%. Besides, the residual activity in assay [5] worked out at 7%; in [6], 43%; in assay [7] it was 6%; in [8] it was 87%; in assay [9] it was 54%; in assay [10], 58%. The residual activity in [11] is 21%; in [12], 0%; in [13] it was -1%; in assay [14] it was 1%; in assay [15], 1%; in assay [17], 0%. Moreover, the residual activity in assay [16] turned out to be 0%.
For `c1ccc(-c2cnc(Nc3ccc(OCCN4CCCC4)cc3)s2)cc1`, the residual activity in [1] is 106% (inactive); in assay [3] it was 61%; in assay [18], 11%; in assay [19], 46%; in assay [20], 8%; in assay [6], 67%. For the same compound, the residual activity in [7] is 18%; in assay [8], 110%; in assay [9], 47%; in assay [13], 34%; in assay [17], 75%; in assay [16], 6%.

(Values after ChEMBL document CHEMBL2218924, “A broad activity screen in support of a chemogenomic map for kinase signalling research and drug discovery” (Biochem J, 2013).)
